The record followed here is the OligoGym collection.

Targets include NPR1; NPEPL1; NPC1L1; NPSR1; NPBWR1.
Experiment in all cases: pooled miR-30 sensor sort-seq; sequence = guide strand
Common to all, as to settings: shRNA
Note: reference of the scale not given here.

TTCTCCAGCTGCATCTTCCTGT showed a sensor-assay potency score (higher = more potent) with NPR1 of -0.0836.
TTCGCTAAGCACTGCAATGTGG showed a sensor-assay potency score (higher = more potent) with NPEPL1 of -0.589.
On to TAGACTCCATTCTTGAGGCTGT, for which the sensor-assay potency score (higher = more potent) in the experiment with NPR1 was 0.414.
As for TTGATTTCCACCGTCTTCCCTG, the sensor-assay potency score (higher = more potent) with NPEPL1 is -0.0975.
In turn, TTGTTGGGCAAGAAGTTGCTGA had a sensor-assay potency score (higher = more potent) in the experiment with NPC1L1 of -0.757.
On the same count and under the same terms, the result for TTGGAGAGTGTCATGAGGCTTC reads -0.0939.
Regarding TACCCTTCCAGTTCTCTCGTTG, the sensor-assay potency score (higher = more potent) in the experiment with NPSR1 stood at 0.107.
Sequence TTGTCAGCTGTGGAGACTCGGG yielded a sensor-assay potency score (higher = more potent) with NPC1L1 of -1.23.
TATAATATGCTGTCTTGGCAAA registered a sensor-assay potency score (higher = more potent) with NPR1 of -1.35.
TCGGTGTTCATCTCATTGCAGG showed a sensor-assay potency score (higher = more potent) with NPEPL1 of -1.16.
Same read-out and setting: the result for TTGTCTTTGAAACCCTGCTTGA reads -0.575.
For the sequence TAGCGCAGCCTCCTGGAGCTGA, the sensor-assay potency score (higher = more potent) in the experiment with NPSR1 was -0.612.
As to TTGCAAGCATAGGACACGCCAT, the sensor-assay potency score (higher = more potent) in the experiment with NPEPL1 is -0.766.
TTCTTCTTTCTCCTCCATGTGG: the sensor-assay potency score (higher = more potent) with NPSR1 was -0.829.
TTGATGGGCAGCACCAGCGTGA registered a sensor-assay potency score (higher = more potent) in the experiment with NPBWR1 of -0.969.
TCGCAGACCATCACAATGCAGC: in the experiment with NPEPL1, the sensor-assay potency score (higher = more potent) was -1.2.
On to TTGATCTCGTCTTCCAGAGAGC, for which, in the experiment with NPC1L1, the sensor-assay potency score (higher = more potent) was -1.19.
In the experiment with NPC1L1, TTGTGATAGGCCATGAACCTGG gave a sensor-assay potency score (higher = more potent) of -0.611.
On the same count and under the same terms, next, TTGGTGATCGACAGACTCGCTT: 0.12.
TAGAGCAGCACAACCTGCAAAT returned a sensor-assay potency score (higher = more potent) with NPSR1 of -0.941.
As for TAGAGGGGACAGCTGTCCGTGG, the sensor-assay potency score (higher = more potent) with NPEPL1 is -0.837.
Turning to TTCCTGTATATGAAGAAGGAGA, in the experiment with NPR1, the sensor-assay potency score (higher = more potent) was -1.29.
The sequence TTGGGGTCCACCATCTTGCTTT had a sensor-assay potency score (higher = more potent) with NPC1L1 of -0.775.
Sequence TTCATGTCCGCCACAGCTGAGG registered a sensor-assay potency score (higher = more potent) with NPEPL1 of -1.03.
For the sequence TTTGAGATGAGTCCTCGGTTAT, the sensor-assay potency score (higher = more potent) with NPSR1 is -1.18.
In the experiment with NPC1L1, TTATGGAACTGCTCCACCGAGG had a sensor-assay potency score (higher = more potent) of -0.788.
Take TTAGACTCCATTCTTGAGGCTG: the sensor-assay potency score (higher = more potent) in the experiment with NPR1 is 0.316.
Same read-out and setting: the result for TCATTGGTGAGTGAGTACCGGA reads -1.01.
Sequence TTGGACAGTGTCCTCTTCCCAA returned a sensor-assay potency score (higher = more potent) in the experiment with NPSR1 of -1.13.
On to TTTCGTGTCAGCTCAATGCGTT, for which the sensor-assay potency score (higher = more potent) with NPR1 was determined as 0.0994.
